Results filed as inconclusive are left out. Calls of active or inactive are those of the source. The call rests on the fitted dose curve; in most records, active means well fitted curve in the direction sought with a large enough effect; inconclusive means small, poorly fitted or top-dose-only effect, or another doubt; inactive means no such curve, though single readings can be large; an effect the other way counts as inactive or inconclusive. Numbered stars: 1 amine (or outer) side, 2 acyl side, 3 side chain; on linkers, the order of the positions; unused ones are H or OH. Square brackets hold non-standard residues; d marks the D form. Peptide text beside a SMILES is read from it. ξ: configuration not given here. X4 = O=C(C1CC2(c3ccc(O)cc3)c3ccccc3NC2N1[*:1])[*:2]; ξW = NC(Cc1c[nH]c2ccccc12)C(=O)O; ξY = NC(Cc1ccc(O)cc1)C(=O)O
Columns and labels:
[1] = test system: Zika virus NS2B-NS3 protease (linked construct); assay: Primary screen NINDS Rhodamine qHTS for Zika virus inhibitors (AID 1347160); further: potency means the concentration at half of the fitted maximal effect; nearly all actives have a fitted effect of over 55% in size
Outline: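 Rhodamine110-peptide cleavage (1.5 µM substrate) by 25 nM linked NS2B-NS3 enzyme at pH 8.0 (Tris, Tween 20), after 15 min RT preincubation with compounds; 15-min fluorescence change normalized to controls and Hill-fitted.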

[2] = OV-KATE Cancer Cell Toxicity qHTS against the NCATS CANVASS Library (AID 1347345)
Outline: (§1)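 Viability read-out: CellTiter-Glo luminescence after 72 h compound exposure at 37 °C/5% CO2. Cells plated at 1000/well, 4 h pre-incubation; 11-point titration. Bortezomib served as control.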

[3] = HPAF-II Cancer Cell Toxicity qHTS against the NCATS CANVASS Library (AID 1347346); further: series mostly up to about 38 µM; nearly all actives have a fitted effect of over 55% in size
Outline: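 First, HPAF-II cells are plated (1000 cells/well) and held 4 h at 37 degrees C. Next, compounds are pin-transferred as an 11-point series. After 72 h, CellTiter-Glo is added and luminescence measured.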

[4] = UWB1.289 Cancer Cell Toxicity qHTS against the NCATS CANVASS Library (AID 1347347); further: series mostly up to about 38 µM; nearly all actives have a fitted effect of over 60% in size
Outline: as §1

[5] = OV-SAHO Cancer Cell Toxicity qHTS against the NCATS CANVASS Library (AID 1347348); further: series mostly up to about 38 µM; nearly all actives have a fitted effect of over 55% in size
Outline: as §1

[6] = Panc-1005 Cancer Cell Toxicity qHTS against the NCATS CANVASS Library (AID 1347349); further: series mostly up to about 38 µM; nearly all actives have a fitted effect of over 60% in size
Outline: as §1

[7] = SW1088 Cancer Cell Toxicity qHTS against the NCATS CANVASS Library (AID 1347350); further: series mostly up to about 38 µM; nearly all actives have a fitted effect of over 75% in size
Outline: as §1

[8] = U-118MG Cancer Cell Toxicity qHTS against the NCATS CANVASS Library (AID 1347351); further: series mostly up to about 38 µM
Outline: as §1

[9] = COV-362 Cancer Cell Toxicity qHTS against the NCATS CANVASS Library (AID 1347352); further: series mostly up to about 38 µM
Outline: (§2)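 First, 1000 cells go into each well and rest for 4 hours. Next, an 11-point dilution range is pinned in. Plates then incubate 72 hours before CellTiter-Glo addition and luminescence reading.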

[10] = A2780 Cisplatin Sensitive Ovarian Cancer Cell Toxicity qHTS against the NCATS CANVASS Library (AID 1347353); further: nearly all actives have a fitted effect of over 60% in size
Outline: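 Cells are plated at 750 per well and rest for 4 hours. Compounds are added across eleven concentrations, and incubated 72 hours before ATP is quantified by luminescence.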

[11] = UWB1.289-WTBRCA1 Cancer Cell Toxicity qHTS against the NCATS CANVASS Library (AID 1347354)
Outline: as §2

[12] = HEK-293 Cancer Cell Toxicity qHTS against the NCATS CANVASS Library (AID 1347355); further: series mostly up to about 46 µM; nearly all actives have a fitted effect of over 65% in size
Outline: as §2

[13] = HPAF-II 24hr Apoptosis Induction qHTS against the NCATS CANVASS Library (AID 1347356)
Outline: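 Cells seeded at 500 per well, then compounds pin-transferred in an 11-point concentration series. After 24 hours at 37 degrees C, Caspase-Glo 3/7 was added and luminescence measured following 15 min at room temperature.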

[14] = HEK293 18hr Apoptosis Induction qHTS against the NCATS CANVASS Library (AID 1347357)
Outline: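 Luminescent caspase-3/7 signal is measured in HEK293 cells exposed for 18 hours to an 11-point concentration series; doxorubicin serves as the plate control.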

[15] = HPAF-II 12hr Apoptosis Induction qHTS against the NCATS CANVASS Library (AID 1347358)
Outline: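 Cells plated at 500 per well are dosed with compound and incubated 12 hours at 37 degrees C. Caspase-Glo 3/7 reagent is added and, after 15 min at room temperature, luminescence proportional to caspase activity is measured.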

[16] = HEK293 24hr Apoptosis Induction qHTS against the NCATS CANVASS Library (AID 1347359)
Outline: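 HEK293 cells (500/well, DMEM + 10% FBS) were exposed to compounds in an 11-point series for 24 hours at 37 degrees C, then caspase-3/7 activity was read by Caspase-Glo DEVD luciferase luminescence after 15 min.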

[17] = HPAF-II 18hr Apoptosis Induction qHTS against the NCATS CANVASS Library (AID 1347360)
Outline: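 Apoptosis was scored as caspase-3/7 activity in HPAF-II pancreatic cancer cells treated 18 hours with an 11-point concentration series.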

[18] = HEK293 12hr Apoptosis Induction qHTS against the NCATS CANVASS Library (AID 1347361)
Outline: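 Apoptosis in HEK293 was scored as caspase-3/7 luminescence following 12 h treatment with a compound concentration series in qHTS format.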

[19] = test system: NAD(P)H diaphorase (Clostridium kluyveri); assay: Diaphorse counterscreen qHTS: Assay Interference Panel against the NCATS CANVASS Library (AID 1347362)
Outline: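 Clostridium kluyveri diaphorase in PBS with 0.01% Tween-20 was preincubated 15 min at room temperature in the dark with compounds (11-point series). Resorufin fluorescence (ex 525/20, em 598/25) was read 5 min after adding resazurin/NADH.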

[20] = target: Luciferin 4-monooxygenase (Photinus pyralis) (UniProt P08659); assay: Firefly luciferase counterscreen qHTS: Assay Interference Panel against the NCATS CANVASS Library (AID 1347363); further: series mostly up to about 57 µM
Outline: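 Purified P. pyralis luciferase was added to compounds (11-point series) preincubated 15 min at room temperature with substrate containing 0.013 mM D-luciferin and 0.013 mM ATP; luminescence was read after 5 min.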

[21] = KB-8-5-11 Cancer Cell Toxicity qHTS against the NCATS CANVASS Library (AID 1347364); further: nearly all actives have a fitted effect of over 75% in size
Outline: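 Terse: KB-8-5-11, 500 cells/well, 72 hr, 37C/5% CO2, 11-pt titration, CellTiter-Glo readout; confirmatory runs ± 1uM tariquidar in medium.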

[22] = SDT Cancer Cell Toxicity qHTS against the NCATS CANVASS Library (AID 1347365);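 further: SDT canine glioma cells 500 per well in 1536 well plates; series mostly up to about 46 µM; nearly all actives have a fitted effect of over 60% in size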
Outline: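 Cytotoxicity is measured from cellular ATP: compounds in an 11-point concentration series are pinned onto SDT cells, incubated 72 hr at 37C, then CellTiterGlo is added and luminescence read.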

[23] = KB-3-1 Cancer Cell Toxicity qHTS against the NCATS CANVASS Library (AID 1347366); further: nearly all actives have a fitted effect of over 75% in size
Outline: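 Seed KB-3-1 cells at 500/well in DMEM with 10% FBS, add compounds, incubate 72 hr at 37C and 5% CO2, then add CellTiter-Glo and read luminescence after 10 minutes.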

[24] = qHTS for ATAD5 Agonist screened against the NCATS CANVASS Library (AID 1347367);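 further: luciferase reporter driven by ATAD5 which rises upon DNA damage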
Outline: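 Step one plated reporter cells and let them acclimate 5hr. Step two pinned compounds with MMS as positive and 0.46% DMSO as negative control. After 16hr incubation, fluorescence viability then luminescence were read.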

Measured: Potency

Luciferin 4-monooxygenase (Photinus pyralis), sequence (P08659 whole entry, looked up): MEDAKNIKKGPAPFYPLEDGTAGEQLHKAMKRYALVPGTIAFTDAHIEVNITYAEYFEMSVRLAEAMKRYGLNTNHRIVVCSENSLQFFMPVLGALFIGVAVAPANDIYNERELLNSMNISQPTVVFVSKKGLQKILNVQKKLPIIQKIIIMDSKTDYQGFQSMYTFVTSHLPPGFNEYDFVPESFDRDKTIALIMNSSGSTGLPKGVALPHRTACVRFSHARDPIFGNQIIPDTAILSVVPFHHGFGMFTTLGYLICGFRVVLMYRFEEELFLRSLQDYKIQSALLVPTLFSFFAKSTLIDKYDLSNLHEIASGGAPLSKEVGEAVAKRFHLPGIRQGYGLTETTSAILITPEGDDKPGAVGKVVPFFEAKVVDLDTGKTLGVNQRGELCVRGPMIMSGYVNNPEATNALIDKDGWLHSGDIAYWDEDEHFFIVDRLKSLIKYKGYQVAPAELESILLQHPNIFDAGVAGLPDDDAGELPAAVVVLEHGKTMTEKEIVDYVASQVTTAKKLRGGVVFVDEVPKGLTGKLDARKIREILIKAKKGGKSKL

CC[C@H](C)[C@H](NC(=O)C(Cc1ccc(O)cc1)NC(=O)C(Cc1c[nH]c2ccccc12)NC(=O)[C@H](C)N)C(=O)N1C(C(=O)NC(Cc2ccc(O)cc2)C(=O)O)CC2(c3ccc(O)cc3)c3ccccc3NC12 (some centres undefined) (H-A[ξW][ξY]I[X4][ξY]-OH)
active: [1] 9.84 µM
inactive: all other assays above

From PubChem BioAssay (NCATS)
